# TRHR ag: agonists of human TRH receptor; P34981; TRHR cells, calcium flux fluo-8, FDSS agonist mode; activation, % at 2 µM; actives 0.18% (n = 360,000); AID 493084; also: 0% is about no effect
#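 TRHR-expressing cells, plated overnight in medium with 10% serum, were loaded with fluo-8 calcium dye at room temperature. After a 10 s baseline, library compound was pin-added and calcium release was recorded kinetically (ex 480/em 530) as agonist response.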
# D1 PAM: human D1 dopamine receptor positive modulation; HEK293 TREx D1 cells, calcium flux, dopamine EC20 potentiation; potentiation, % at 10 µM; actives 0.036% (n = 360,000); AID 504651; in the data active = potentiation above about 30%; also: 0% is about no effect
# Target sequence (P21728 whole entry, looked up): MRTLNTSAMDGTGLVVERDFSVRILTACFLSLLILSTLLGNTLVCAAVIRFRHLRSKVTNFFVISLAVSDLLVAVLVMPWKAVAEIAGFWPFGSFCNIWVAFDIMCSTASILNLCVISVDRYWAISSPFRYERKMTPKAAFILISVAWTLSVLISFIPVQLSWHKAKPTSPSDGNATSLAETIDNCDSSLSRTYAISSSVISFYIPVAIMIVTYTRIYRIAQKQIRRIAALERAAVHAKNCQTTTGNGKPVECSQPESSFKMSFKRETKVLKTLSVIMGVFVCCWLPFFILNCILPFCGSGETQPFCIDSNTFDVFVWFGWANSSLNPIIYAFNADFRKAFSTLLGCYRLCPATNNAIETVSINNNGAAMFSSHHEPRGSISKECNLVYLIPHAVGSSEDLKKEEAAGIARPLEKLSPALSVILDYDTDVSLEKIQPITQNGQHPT
# TRHR enhancer: TRH receptor (human) allosteric enhancement; P34981; TRHR cells, fluo-8 calcium fluorescence, EC20 TRH enhancement; actives 0.66% (n = 360,000); enhancement, % at 2 µM; AID 493056; in the data active = enhancement above about 30%; also: 0% is about no effect
#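 TRHR-expressing cells loaded with fluo-8 calcium dye were read kinetically (ex 480/em 530) during compound addition, then stimulated with an EC20 of TRH (10 nM final). Enhancement of the Gq-mediated intracellular calcium response was scored.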
# D1 antag: blocks dopamine activation of the human D1 receptor; HEK293 TREx D1 cells, calcium flux, dopamine EC80; active compounds read low; AID 504652; activity change, negative = inhibition, % at 10 µM; P21728; actives 3.2% (n = 360,000); in the data active = activity change below about -30%; also: % is scaled to controls: 0 for no effect and ±100 for the full control effect
#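 Kinetic fluorescence of a calcium dye serves as the read-out. D1-expressing Hek293 Trex cells, induced overnight at 30 C, are exposed to compound for 180 s before an EC80 dopamine addition, then read 180 s further.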
# LDHA inh: inhibitors of human lactate dehydrogenase A; P00338; purified LDHA, NADH/diaphorase-resazurin fluorescence; active compounds read low; activity change, % (values are at about 110 or 230 µM); actives 0.15% (n = 480,000); AID 1347041; in the data active = activity change below about -30%;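 also: plate controls were DMSO wells for no effect and wells without enzyme for full effect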
#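 Human LDH5 (2 nM) was incubated with 0.06 mM NADH and 0.2 mM pyruvate for 5 min at room temperature in Tris pH 7.4. Remaining NADH was coupled through diaphorase/resazurin, and resorufin fluorescence was read at 0 and 20 min.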
# D1 ag: agonists of human D1 dopamine receptor; P21728; HEK293 T-REx D1 cells, calcium flux, agonist mode; activation, % at 2 µM; actives 1% (n = 360,000); also: 0% is about no effect
#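 Agonism was scored from calcium flux recorded over 180 s (1 read/s) after pintool compound addition, following a 10-cycle baseline. Cells were inducible force-coupled HEK293 TREx D1, plated overnight at 30 C and loaded with no-wash calcium dye.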
# Starred values were filed as active, the others as inactive; / = not tested or not shown; ! = not confirmed by another sample. An excerpt weighted towards active compounds, which were near 3.6% of everything screened. Rule as the data show it, unless noted: active = activation above about 30%; inactive = the rest.
SMILES,TRHR ag,D1 PAM,TRHR enhancer,D1 antag,LDHA inh,D1 ag
C[C@@H](C(=O)NCc1ccccn1)[C@@H]1C[C@@]1(C)[C@@H](NC(=O)OCc1ccccc1)c1ccccc1,-0.5,1.9,-5.1,-31.0*,2.2,-2.1
O=C(NCc1ccncc1)C(F)(F)C(F)(F)C(=O)NCc1ccncc1,0.7,-7.2,-0.9,-42.6*,-4.8,5.7
Clc1ccc(-c2nnc3n2CCCS3)cc1,-0.5,-1.1,34.2*,22.9,-11.7,1.3
COc1cc(-c2n[nH]c(=S)n2/N=C/c2cccn2C)cc(OC)c1OC,18.9,-2.4,2.0,-58.7*,-3.5,77.9*
CCCC(=O)N1CC(=O)Nc2ccc(Br)cc2C1c1ccc(F)cc1 (stereo not given),-1.9,1.5,7.1,10.8,-5.3,3.5
Cc1ccc(OCCOCCn2ccnc2)c(Br)c1,-1.3,-7.6,16.0,-54.5*,-20.0,31.2*
COc1ccc2oc(-c3ccccc3)c(C(=O)O)c2c1,0.3,-3.4,-5.0,6.8,-6.2,2.0
CC(=O)N1CCOc2ccc(S(=O)(=O)NCc3ccccc3Cl)cc21,-0.3,-4.2,0.0,-32.1*,-4.9,0.8
COc1ccccc1NC(=O)Cn1ccc2c(Cl)cccc21,/,/,/,/,-5.8,/
N#C/C(=C/c1cccc(F)c1)c1ccc(Cl)cc1Cl,/,/,/,/,8.9,/
COc1ccccc1-c1nc(-c2ccc(C)nc2OC)no1,-0.5,-1.9,4.4,-31.9*,-9.9,5.6
Cc1ccc(C(=O)NNC(=S)Nc2cccc3ccccc23)s1,-0.1,-18.5,-1.5,-37.0*,17.2,3.3
COc1cccc(CNC(=O)C2CCN(S(=O)(=O)c3ccc(-n4cnnn4)cc3)CC2)c1,1.1,-1.9,-3.2,-24.8,0.6,0.6
CCOc1ccc(CCNc2nc3c(c(=O)n(C)c(=O)n3C)n2CC)cc1OCC,-2.5,-9.8,-1.6,-31.3*,-2.9,5.7
COc1cc(S(=O)(=O)N2CCCC2)c(OC)cc1Cl,/,/,/,/,5.9,/
CCCCCCNC(=S)Nc1ccc(Br)cc1,/,/,/,/,-0.9,/
Cc1nc(-n2[nH]c3c(c2=O)CCCC3)[nH]c(=O)c1Cc1ccccc1,-0.2,0.6,3.8,-3.3,14.2,61.4*
CC(C)(C)CC1CCCN1C(=O)CCc1nc2ccccc2c(=O)[nH]1 (stereo not given),/,/,/,/,3.4,/
CCOC(=O)c1ccc(NC(=O)CCc2nc(-c3ccc(C)cc3)no2)cc1,-2.4,-8.6,14.9,0.8,-5.0,45.2*
Cc1ccc(-n2ncc3c(NCC(C)C)ncnc32)c(C)c1,0.8,-1.1,-1.5,-32.0*,0.8,-1.5
O=C(CCNC(=O)c1ccco1)Nc1ccc(OC(F)F)c(Cl)c1,-0.1,-7.7,-5.8,-31.0*,-7.7,2.3
COc1ccc(/C(C)=N/N=C2/NC(=O)CC(C(=O)O)S2)cc1 (stereo not given),0.2,-4.0,-3.0,-6.0,-5.3,1.0
O=C(CCn1nnc2ccccc21)Nc1nnc(COc2ccccc2F)s1,0.3,4.1,31.7*,16.8,-10.5,2.9
C=C1CCC2C(C)(C)CCCC2(C)C1CC/C(C)=C\CC/C(C)=N/NC(N)=O (stereo not given),/,/,/,/,5.9,/
O=C(OCCN1C(=O)c2cccc3c(N4CCOCC4)ccc(c23)C1=O)c1ccc(Cl)cc1Cl,71.1*,-9.6,6.4,-37.4*,-8.9,165.3*
SMILES,TRHR ag,D1 PAM,TRHR enhancer,D1 antag,LDHA inh,D1 ag
Cc1ncc(-c2ccc(S(=O)(=O)N3CCN(c4ccccc4)CC3)cc2)o1,/,/,/,/,-0.5,/
CC(=O)Nc1ccc(S(=O)(=O)NCC(=O)O)cc1,/,/,/,/,-20.0,/
COc1cc(Cl)c(C)cc1NC(=O)CN(C)Cc1cccc(OC)c1OC,-0.8,-7.8,-6.3,9.6,-9.3,49.8*
Cc1ccccc1OCC(=O)Nc1ccncc1,-1.4,-3.8,2.4,-18.2,-12.0,12.4
COCC(=O)Nc1ccc(N2CCCC2)c(S(=O)(=O)Nc2ccccc2OC)c1,-0.1,9.3,-5.7,-31.2*,4.5,-0.6
CCc1ccccc1NC(=O)c1cn(C)c(=O)c2ccccc12,-0.1,-0.4,-1.5,-68.9*,0.4,-1.6
COC(=O)C1=C(CS(=O)(=O)c2ccc(OC)cc2)NC(=O)NC1c1cccc(Cl)c1 (stereo not given),/,/,/,/,-4.1,/
CCC(CN)Cc1ccccc1 (stereo not given),/,/,/,/,3.5,/
Cc1cccc(C(=O)NC(Nc2ccccc2)C(Cl)(Cl)Cl)c1 (stereo not given),/,/,/,/,-1.9,/
Cc1ccccc1C(=O)N/N=C/c1ccc([N+](=O)[O-])s1,7.4,0.1,-5.9,-1.3,4.4,28.4
COc1ccc(S(=O)(=O)N2CCC(C(=O)NCc3cccnc3)CC2)cc1OC,-1.1,21.9,-1.0,-51.7*,-5.2,1.7
CSCC[C@H](NC(=O)Cc1ccc(N2CCCC2=O)cc1)c1nc2ccccc2[nH]1,/,/,/,/,2.5,/
O=C(CS(=O)(=O)c1c[nH]c2ccccc12)N1CCCc2ccccc21,-0.2,-3.4,-0.3,-49.9*,-2.5,-2.2
Cc1ccc(N2C(=O)c3ccc(C(=O)N4CCN(Cc5ccccc5)CC4)cc3C2=O)cc1,0.3,-5.0,-6.1,-47.5*,-4.8,58.5*
O=S(=O)(c1ccc2oc(Nc3ccc(F)cc3)nc2c1)N1CCCCC1,/,/,/,/,10.8,/
Cc1cc(Br)ccc1NCc1ccccn1,0.2,5.7,5.7,-56.4*,-23.2,0.3
COc1cc(OC)c(OC)cc1CNC(=O)c1cc(Cl)ccc1O,/,/,/,/,1.6,/
Cc1cccc(Nc2ncnc3c2cnn3C)c1C,-0.5,-0.3,-5.4,-9.9,-1.2,-4.3
O=C(NC1CCN(Cc2ccc(Cl)cc2)CC1)c1cn(-c2ccccc2)nc1-c1cccnc1,1.1,/,7.0,-49.5*,-1.7,1.6
CN1CCc2ccccc2Cc2[nH]c3ccccc3c2CC1,0.1,-6.7,0.7,-106.8*,-3.9,-0.6
Cc1ccc(N(C(C)C(=O)N2CCCC2)S(C)(=O)=O)cc1 (stereo not given),0.0,4.3,-7.0,-32.1*,-1.4,1.2
O=C(CN1C(=O)S/C(=C\c2ccccn2)C1=O)Nc1ccccc1,0.0,-3.9,-0.1,-2.0,-19.2,2.5
Cc1cccc(-n2ncc3c(NCc4ccccc4)ncnc32)c1,-0.3,-8.2,8.0,-89.3*,-2.7,2.8
O=C(NC1CCCC1)C(Cl)c1ccccc1 (stereo not given),/,/,/,/,0.2,/
C/C(=N/NC(=O)c1ccc2c(c1)OCO2)c1cccc([N+](=O)[O-])c1,-0.5,-1.3,-2.8,0.6,-1.7,-0.3
